# Results from article PMC12820563, “FoxP3 forms a head-to-head dimer in vivo and stabilizes its multimerization on adjacent microsatellites”.
# The full ranking holds about 16,000 sequences; the median of “rpm ratio (pull-down/input)” is about 0.94, and the highest 2% start at about 1.7. Many of the other results were omitted from the sample, so the highest values are more common in it than they were.
# Molecular target: T1, MBP-FoxP1dN (Mus musculus, UniProt P58462 326-579)
# T1 sequence: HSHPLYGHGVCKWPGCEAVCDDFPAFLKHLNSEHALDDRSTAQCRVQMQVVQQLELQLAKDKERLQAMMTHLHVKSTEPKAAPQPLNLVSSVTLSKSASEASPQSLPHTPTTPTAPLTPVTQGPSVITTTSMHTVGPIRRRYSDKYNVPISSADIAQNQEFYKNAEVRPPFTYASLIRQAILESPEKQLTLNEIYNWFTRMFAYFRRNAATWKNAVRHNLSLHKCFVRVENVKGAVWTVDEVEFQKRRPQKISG
# Assay: PD-seq (MBP pull-down with sequencing); 20 mM Tris-HCl pH 7.5, 100 mM NaCl, 1.5 mM MgCl2, 0.4 uM protein, 0.1 uM dsDNA library, 30 min, room temperature, amylose pull-down; high values mean tight binding
# Conditions: protein: recombinant; tags: His6-MBP; chain copies: 2; dsDNA, one strand shown
# Method in brief: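 Mouse FoxP3 or FoxP1 fragment lacking the N-terminus, His6-MBP-tagged and expressed in E. coli, was incubated at 0.4 µM with 0.1 µM Klenow-filled degenerate double-stranded DNA library for 30 min at room temperature in Tris pH 7.5 buffer with NaCl and MgCl2. Complexes captured on amylose resin were washed three times and their DNA sequenced on Illumina. Binding is reads-per-million enrichment of pull-down over input, replicates pooled.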
row,Sequence,binding signal
1,GATGATTGTTCTCCCAGCTGATGAATTAAATAAATCGAGTAAACAAATTTTCCTAATCTTTCTGTTCAAGCGCCATCTAC,1.49 RPM ratio (pull-down/input)
2,GATGATTGTTCTCCCAGCTGATGAATTTTTGCTATCGAGTAAACAAATTTTCCTAATCTTTCTGTTCAAGCGCCATCTAC,1.21 RPM ratio (pull-down/input)
3,GATGATTGTTCTCCCAGCTGATGAATTTATTTCATCGAGTAAACAAATTTTCCTAATCTTTCTGTTCAAGCGCCATCTAC,1.16 RPM ratio (pull-down/input)
4,GATGATTGTTCTCCCAGCTGATGAATTGCATTCTTCGAGTAAACAAATTTTCCTAATCTTTCTGTTCAAGCGCCATCTAC,1.61 RPM ratio (pull-down/input)
5,GATGATTGTTCTCCCAGCTGATGAATTGACCGCGTCGAGTAAACAAATTTTCCTAATCTTTCTGTTCAAGCGCCATCTAC,0.965 RPM ratio (pull-down/input)
6,GATGATTGTTCTCCCAGCTGATGAATTTAGCTCCTCGAGTAAACAAATTTTCCTAATCTTTCTGTTCAAGCGCCATCTAC,0.946 RPM ratio (pull-down/input)
7,GATGATTGTTCTCCCAGCTGATGAATTGTTGTGGTCGAGTAAACAAATTTTCCTAATCTTTCTGTTCAAGCGCCATCTAC,2.1 RPM ratio (pull-down/input)
8,GATGATTGTTCTCCCAGCTGATGAATTTATGTCGTCGAGTAAACAAATTTTCCTAATCTTTCTGTTCAAGCGCCATCTAC,1.14 RPM ratio (pull-down/input)
9,GATGATTGTTCTCCCAGCTGATGAATTAAAACATTCGAGTAAACAAATTTTCCTAATCTTTCTGTTCAAGCGCCATCTAC,1.4 RPM ratio (pull-down/input)
10,GATGATTGTTCTCCCAGCTGATGAATTGTTGCTTTCGAGTAAACAAATTTTCCTAATCTTTCTGTTCAAGCGCCATCTAC,2.12 RPM ratio (pull-down/input)
11,GATGATTGTTCTCCCAGCTGATGAATTATTACTGTCGAGTAAACAAATTTTCCTAATCTTTCTGTTCAAGCGCCATCTAC,1.17 RPM ratio (pull-down/input)
12,GATGATTGTTCTCCCAGCTGATGAATTTATTATTTCGAGTAAACAAATTTTCCTAATCTTTCTGTTCAAGCGCCATCTAC,1.6 RPM ratio (pull-down/input)
13,GATGATTGTTCTCCCAGCTGATGAATTATTTATTTCGAGTAAACAAATTTTCCTAATCTTTCTGTTCAAGCGCCATCTAC,2.06 RPM ratio (pull-down/input)
14,GATGATTGTTCTCCCAGCTGATGAATTATTTGTCTCGAGTAAACAAATTTTCCTAATCTTTCTGTTCAAGCGCCATCTAC,1.66 RPM ratio (pull-down/input)
15,GATGATTGTTCTCCCAGCTGATGAATTTACATCCTCGAGTAAACAAATTTTCCTAATCTTTCTGTTCAAGCGCCATCTAC,1.26 RPM ratio (pull-down/input)
16,GATGATTGTTCTCCCAGCTGATGAATTCGCTTAATCGAGTAAACAAATTTTCCTAATCTTTCTGTTCAAGCGCCATCTAC,0.936 RPM ratio (pull-down/input)
17,GATGATTGTTCTCCCAGCTGATGAATTCCTGTTTTCGAGTAAACAAATTTTCCTAATCTTTCTGTTCAAGCGCCATCTAC,2.04 RPM ratio (pull-down/input)
18,GATGATTGTTCTCCCAGCTGATGAATTTTGTACTTCGAGTAAACAAATTTTCCTAATCTTTCTGTTCAAGCGCCATCTAC,0.97 RPM ratio (pull-down/input)
19,GATGATTGTTCTCCCAGCTGATGAATTCTTTTATTCGAGTAAACAAATTTTCCTAATCTTTCTGTTCAAGCGCCATCTAC,1.13 RPM ratio (pull-down/input)
20,GATGATTGTTCTCCCAGCTGATGAATTAGTCCTCTCGAGTAAACAAATTTTCCTAATCTTTCTGTTCAAGCGCCATCTAC,0.936 RPM ratio (pull-down/input)
21,GATGATTGTTCTCCCAGCTGATGAATTGAGCAGATCGAGTAAACAAATTTTCCTAATCTTTCTGTTCAAGCGCCATCTAC,0.835 RPM ratio (pull-down/input)

row,Sequence,binding signal
1,GATGATTGTTCTCCCAGCTGATGAATTACATATATCGAGTAAACAAATTTTCCTAATCTTTCTGTTCAAGCGCCATCTAC,1.34 RPM ratio (pull-down/input)
2,GATGATTGTTCTCCCAGCTGATGAATTGCAGTTGTCGAGTAAACAAATTTTCCTAATCTTTCTGTTCAAGCGCCATCTAC,1.34 RPM ratio (pull-down/input)
3,GATGATTGTTCTCCCAGCTGATGAATTATTTTTATCGAGTAAACAAATTTTCCTAATCTTTCTGTTCAAGCGCCATCTAC,1.4 RPM ratio (pull-down/input)
4,GATGATTGTTCTCCCAGCTGATGAATTGTCACCCTCGAGTAAACAAATTTTCCTAATCTTTCTGTTCAAGCGCCATCTAC,1 RPM ratio (pull-down/input)
5,GATGATTGTTCTCCCAGCTGATGAATTATTGTCATCGAGTAAACAAATTTTCCTAATCTTTCTGTTCAAGCGCCATCTAC,1.86 RPM ratio (pull-down/input)
6,GATGATTGTTCTCCCAGCTGATGAATTCATGCATTCGAGTAAACAAATTTTCCTAATCTTTCTGTTCAAGCGCCATCTAC,1.29 RPM ratio (pull-down/input)
7,GATGATTGTTCTCCCAGCTGATGAATTTACTTCTTCGAGTAAACAAATTTTCCTAATCTTTCTGTTCAAGCGCCATCTAC,1.33 RPM ratio (pull-down/input)
8,GATGATTGTTCTCCCAGCTGATGAATTATAAACATCGAGTAAACAAATTTTCCTAATCTTTCTGTTCAAGCGCCATCTAC,2.42 RPM ratio (pull-down/input)
9,GATGATTGTTCTCCCAGCTGATGAATTGTGTTATTCGAGTAAACAAATTTTCCTAATCTTTCTGTTCAAGCGCCATCTAC,2.18 RPM ratio (pull-down/input)
10,GATGATTGTTCTCCCAGCTGATGAATTATGCGATTCGAGTAAACAAATTTTCCTAATCTTTCTGTTCAAGCGCCATCTAC,1.06 RPM ratio (pull-down/input)
11,GATGATTGTTCTCCCAGCTGATGAATTGATGTTATCGAGTAAACAAATTTTCCTAATCTTTCTGTTCAAGCGCCATCTAC,2.17 RPM ratio (pull-down/input)
12,GATGATTGTTCTCCCAGCTGATGAATTACAAATATCGAGTAAACAAATTTTCCTAATCTTTCTGTTCAAGCGCCATCTAC,2.21 RPM ratio (pull-down/input)
13,GATGATTGTTCTCCCAGCTGATGAATTTATTGTCTCGAGTAAACAAATTTTCCTAATCTTTCTGTTCAAGCGCCATCTAC,1.78 RPM ratio (pull-down/input)
14,GATGATTGTTCTCCCAGCTGATGAATTCCGTAAATCGAGTAAACAAATTTTCCTAATCTTTCTGTTCAAGCGCCATCTAC,1.2 RPM ratio (pull-down/input)
15,GATGATTGTTCTCCCAGCTGATGAATTTTATATATCGAGTAAACAAATTTTCCTAATCTTTCTGTTCAAGCGCCATCTAC,1.11 RPM ratio (pull-down/input)
16,GATGATTGTTCTCCCAGCTGATGAATTAAGGGTTTCGAGTAAACAAATTTTCCTAATCTTTCTGTTCAAGCGCCATCTAC,0.875 RPM ratio (pull-down/input)
17,GATGATTGTTCTCCCAGCTGATGAATTTGGTTAGTCGAGTAAACAAATTTTCCTAATCTTTCTGTTCAAGCGCCATCTAC,0.953 RPM ratio (pull-down/input)
18,GATGATTGTTCTCCCAGCTGATGAATTGATATTTTCGAGTAAACAAATTTTCCTAATCTTTCTGTTCAAGCGCCATCTAC,2.4 RPM ratio (pull-down/input)
19,GATGATTGTTCTCCCAGCTGATGAATTATGTGTGTCGAGTAAACAAATTTTCCTAATCTTTCTGTTCAAGCGCCATCTAC,1.4 RPM ratio (pull-down/input)
20,GATGATTGTTCTCCCAGCTGATGAATTTGTCTTCTCGAGTAAACAAATTTTCCTAATCTTTCTGTTCAAGCGCCATCTAC,1.16 RPM ratio (pull-down/input)
21,GATGATTGTTCTCCCAGCTGATGAATTAACGAGCTCGAGTAAACAAATTTTCCTAATCTTTCTGTTCAAGCGCCATCTAC,0.81 RPM ratio (pull-down/input)

row,Sequence,binding signal
1,GATGATTGTTCTCCCAGCTGATGAATTAACACGCTCGAGTAAACAAATTTTCCTAATCTTTCTGTTCAAGCGCCATCTAC,1.02 RPM ratio (pull-down/input)
2,GATGATTGTTCTCCCAGCTGATGAATTTAATATGTCGAGTAAACAAATTTTCCTAATCTTTCTGTTCAAGCGCCATCTAC,0.979 RPM ratio (pull-down/input)
3,GATGATTGTTCTCCCAGCTGATGAATTGTTTAGCTCGAGTAAACAAATTTTCCTAATCTTTCTGTTCAAGCGCCATCTAC,1.89 RPM ratio (pull-down/input)
4,GATGATTGTTCTCCCAGCTGATGAATTTGTAATTTCGAGTAAACAAATTTTCCTAATCTTTCTGTTCAAGCGCCATCTAC,1.31 RPM ratio (pull-down/input)
5,GATGATTGTTCTCCCAGCTGATGAATTCATATTCTCGAGTAAACAAATTTTCCTAATCTTTCTGTTCAAGCGCCATCTAC,0.83 RPM ratio (pull-down/input)
6,GATGATTGTTCTCCCAGCTGATGAATTTATTGCATCGAGTAAACAAATTTTCCTAATCTTTCTGTTCAAGCGCCATCTAC,1.62 RPM ratio (pull-down/input)
7,GATGATTGTTCTCCCAGCTGATGAATTGTTATAATCGAGTAAACAAATTTTCCTAATCTTTCTGTTCAAGCGCCATCTAC,1.59 RPM ratio (pull-down/input)
8,GATGATTGTTCTCCCAGCTGATGAATTCGTTGTATCGAGTAAACAAATTTTCCTAATCTTTCTGTTCAAGCGCCATCTAC,1.3 RPM ratio (pull-down/input)
9,GATGATTGTTCTCCCAGCTGATGAATTTTTCATCTCGAGTAAACAAATTTTCCTAATCTTTCTGTTCAAGCGCCATCTAC,0.937 RPM ratio (pull-down/input)
10,GATGATTGTTCTCCCAGCTGATGAATTCCTACCGTCGAGTAAACAAATTTTCCTAATCTTTCTGTTCAAGCGCCATCTAC,0.731 RPM ratio (pull-down/input)
11,GATGATTGTTCTCCCAGCTGATGAATTGTGTACCTCGAGTAAACAAATTTTCCTAATCTTTCTGTTCAAGCGCCATCTAC,1.6 RPM ratio (pull-down/input)
12,GATGATTGTTCTCCCAGCTGATGAATTTATGGGATCGAGTAAACAAATTTTCCTAATCTTTCTGTTCAAGCGCCATCTAC,0.919 RPM ratio (pull-down/input)
13,GATGATTGTTCTCCCAGCTGATGAATTTATTTGGTCGAGTAAACAAATTTTCCTAATCTTTCTGTTCAAGCGCCATCTAC,1.59 RPM ratio (pull-down/input)
14,GATGATTGTTCTCCCAGCTGATGAATTATTGGTATCGAGTAAACAAATTTTCCTAATCTTTCTGTTCAAGCGCCATCTAC,1.55 RPM ratio (pull-down/input)
15,GATGATTGTTCTCCCAGCTGATGAATTAACTACCTCGAGTAAACAAATTTTCCTAATCTTTCTGTTCAAGCGCCATCTAC,0.879 RPM ratio (pull-down/input)
16,GATGATTGTTCTCCCAGCTGATGAATTTTTTGCATCGAGTAAACAAATTTTCCTAATCTTTCTGTTCAAGCGCCATCTAC,1.45 RPM ratio (pull-down/input)
17,GATGATTGTTCTCCCAGCTGATGAATTGTATGACTCGAGTAAACAAATTTTCCTAATCTTTCTGTTCAAGCGCCATCTAC,0.974 RPM ratio (pull-down/input)
18,GATGATTGTTCTCCCAGCTGATGAATTCATGTTTTCGAGTAAACAAATTTTCCTAATCTTTCTGTTCAAGCGCCATCTAC,2.2 RPM ratio (pull-down/input)
19,GATGATTGTTCTCCCAGCTGATGAATTTGATGCGTCGAGTAAACAAATTTTCCTAATCTTTCTGTTCAAGCGCCATCTAC,1.13 RPM ratio (pull-down/input)
20,GATGATTGTTCTCCCAGCTGATGAATTGTTATGTTCGAGTAAACAAATTTTCCTAATCTTTCTGTTCAAGCGCCATCTAC,2.01 RPM ratio (pull-down/input)
21,GATGATTGTTCTCCCAGCTGATGAATTCTTTTGGTCGAGTAAACAAATTTTCCTAATCTTTCTGTTCAAGCGCCATCTAC,1 RPM ratio (pull-down/input)
